In PubChem BioAssay AID2330 (Broad Institute, 2010):
In all, about 37,000 compounds went through this assay and about 2,800 (7.6%) were called active. About 1% were inconclusive and are not listed. The sample as a whole holds a higher share of actives than the screen did. Unmarked numbers belong to inactive results. No stated cut-off is given here; in the data, active means inhibition above about 80%; inconclusive means no clear call, values can overlap the other calls; inactive means below that.

test: NOMO-1 AML cell viability reduction, primary screen, STK33 inhibitor project, CellTiter-Glo luminescence (AID 2330); details: NOMO-1 AML viability, 72 h, stronger effect = higher value, concentration not given here

Row | Structure (SMILES) | inhibition
1 | CN1C(=O)C(O)(CC(=O)c2ccco2)c2cc([N+](=O)[O-])ccc21 (stereo unspecified) | 36.2%
2 | CC(C)(C)c1ccc(-c2[nH]nc(NC(=O)c3ccccc3Cl)c2Br)cc1 | 123% (active)
3 | CC(C)(C)c1ccc(OCC(=O)Nc2cccc(NC(=O)c3ccccc3)c2)cc1 | 25.3%
4 | C[C@@H]1CN([C@@H](C)CO)C(=O)c2cc(NC(=O)Nc3cccc4ccccc34)ccc2O[C@H]1CN(C)Cc1ccc(Oc2ccccc2)cc1 | 115% (active)
5 | C[C@@H]1CN([C@H](C)CO)C(=O)c2cccc(NS(=O)(=O)c3ccc(Cl)cc3)c2O[C@@H]1CN(C)CC1CC1 | 0.793%
6 | COc1ccc(CN(C)C[C@@H]2Oc3ccc(NC(=O)Nc4cccc5ccccc45)cc3C(=O)N([C@H](C)CO)C[C@H]2C)cc1 | -6.53%
7 | CC(C)NC(=O)Nc1cccc2c1O[C@@H](CN(C)S(=O)(=O)c1ccc(F)cc1)[C@@H](C)CN([C@H](C)CO)C2=O | -7.11%
8 | Cc1ccc(S(=O)(=O)Nc2ccc3c(c2)CC(=O)N([C@@H](C)CO)C[C@@H](C)[C@@H](CN(C)S(=O)(=O)c2ccccc2)O3)cc1 | 5.59%
9 | C[C@H](CO)N1C[C@H](C)[C@@H](CN(C)Cc2ccccc2)Oc2ccc(NC(=O)Nc3ccc4c(c3)OCO4)cc2C1=O | 1.03%
10 | c1ccc2[nH]c(CSc3nc4ccccc4[nH]3)nc2c1 | 6.35%
11 | Oc1cc(O)c2c(c1)OC(c1ccc(O)c(O)c1)C(O)C2 (stereo unspecified) | 6.96%
12 | COc1ccc(S(=O)(=O)N(C)C[C@H]2Oc3ccc(NC(=O)Nc4c(C)noc4C)cc3C(=O)N([C@H](C)CO)C[C@H]2C)cc1 | 8.03%
13 | C[C@@H]1CN([C@H](C)CO)C(=O)c2cc(NC(=O)Nc3ccc4c(c3)OCO4)ccc2O[C@@H]1CN(C)C(=O)Nc1ccc(F)cc1 | 33.1%
14 | CC(C)(C)c1nc(=S)[nH][nH]1 | 17.3%
15 | C[C@@H]1CN([C@H](C)CO)C(=O)Cc2cc(NC(=O)Nc3cccc4ccccc34)ccc2O[C@@H]1CN(C)Cc1ccc(C(=O)O)cc1 | 20.5%
16 | COc1ccc(S(=O)(=O)Nc2ccc3c(c2)CC(=O)N([C@@H](C)CO)C[C@@H](C)[C@@H](CN(C)Cc2ccc(C(=O)Nc4ccccc4N)cc2)O3)cc1 | 100% (active)
